This note sets out measurements from PubChem BioAssay (NCATS).

The nature of assay [1]: Cell Viability - Jurkat (AID 426;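 active = dose-dependent loss of cell ATP signal giving a full or clear fitted curve, ranked by lower potency value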;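 also: potency is read from the fitted curve at half-maximal effect; cells exposed to compound for 40 hours at 37 °C before ATP read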). Conditions: qHTS. The method, boiled down:
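Cytotoxicity was scored as loss of cellular ATP, measured by luciferase-based luminescence, in Jurkat clone E6-1 cells after 40 h compound treatment; tamoxifen and doxorubicin served as positive controls.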
Background: qHTS replaces the single test concentration by a dilution series.

The nature of assay [2]: Cell Viability - Hek293 (AID 427;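 active = compounds whose dose-response curve shows a full or clear partial loss of cell viability, called from curve shape rather than a numeric limit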;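 also: potency is read from the fitted curve at half-maximal effect; cells exposed to compound for 40 hours at 37 °C before reading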). To be noted: qHTS. The method, boiled down: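 qHTS, human embryonic kidney (adenovirus-transformed) cells; 40 hr cpd, 37 °C; CellTiter-Glo ATP luminescence. Norm: DMSO = 0, 100 uM tamoxifen = 100% inhibition. Hill-fit AC50.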
The nature of assay [3]: Cell Viability - HepG2 (AID 433; calls by dose curve;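 also: potency is read from the fitted curve at half-maximal effect; cells exposed to compound for 40 hours; potency for ATP loss meaning cytotoxicity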). To be noted: qHTS. In a few lines: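 Cytotoxicity read as ATP loss (CellTiter-Glo luminescence) after 40 hr compound exposure of HepG2, 1500 cells/well, 37 °C. AC50 by Hill equation; 0% set by DMSO, 100% inhibition by 100 uM tamoxifen.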
A short description of assay [4]: Cell Viability - N2a (AID 540).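 Also: cells exposed to compound for 40 h at 37 °C; nearly all actives have a fitted effect of over 45% in size.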 Also: potency is read from the fitted curve at half-maximal effect.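 As to activity change, negative = cytotoxicity: plate controls were DMSO alone for no effect and tamoxifen control for full effect.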 Conditions: N2a mouse neuroblastoma cell viability; activity change, negative = cytotoxicity: at 92.2 µM (top of the series). The method, boiled down: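 In this qHTS cytotoxicity screen, ATP-dependent luciferase luminescence reports viable N2a cells after a 40 hr compound exposure in complete culture medium. Potencies are AC50 values from standard Hill equation fits.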

The nature of assay [5]: Cell Viability - H-4-II-E (AID 543).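 Also: cells exposed to compound for 40 hours; nearly all actives have a fitted effect of over 35% in size.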 Also: potency is read from the fitted curve at half-maximal effect. Conditions: H-4-II-E rat hepatoma viability; series mostly up to 92.2 µM. The method, boiled down:
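AC50 from Hill-modelled qHTS concentration-response curves. H-4-II-E rat hepatoma cells in complete medium, 40 hr exposure at 37 °C, viability by CellTiter-Glo ATP luminescence.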

A short description of assay [6]: Cell Viability - Renal Proximal Tubule (AID 545).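 Also: cells exposed to compound for 40 hours; 0% = DMSO only and -100% = 100 µM tamoxifen; nearly all actives have a fitted effect of over 40% in size.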 To be noted: renal proximal tubule cells viability, primary cells of rat origin; at 91.7 µM (top of the series). In a few lines: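 Viability taken as intracellular ATP (CellTiter-Glo luminescence) after 40 hr, 37 °C compound treatment of primary proximal tubule cells from rat kidney, 1000 cells/well; Hill-equation fits of qHTS concentration-response data gave AC50.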

In assay [7] the target is Peroxisome proliferator-activated receptor gamma (Homo sapiens) (UniProt P37231). The assay can be described thus: qHTS assay for small molecule antagonists of peroxisome proliferator-activated receptor gamma signaling (AID 588537; active = well fitted inhibition curve with a large enough effect in the signal ratio, with a control signal flat, not every such curve was filed as active; the % refers to the signal ratio;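 also: reporter cells co-stimulated with 50 nM rosiglitazone agonist during compound treatment; % of control where 0% means no effect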). To be noted: HEK293 PPARg-UAS-bla, beta-lactamase ratio, antagonist mode; series mostly up to 76.8 µM. In a few lines:
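Cell-based beta-lactamase assay; GW9662 served as the antagonist control. Stimulation used rosiglitazone, final 50 nM, 16 h, 37 C.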

Assay [8] has as its target Retinoic acid receptor RXR-alpha (Homo sapiens) (UniProt P19793). The assay can be described thus: qHTS assay for small molecule agonists of retinoid X receptor alpha signaling (AID 588544; calls by dose curve;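 also: 0% = DMSO basal wells and 100% = reference agonist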). Conditions: HEK293T RXRa-UAS-bla, beta-lactamase reporter, 18 h; series mostly up to 76.7 µM.
In the next assay the test system is AS120. The assay can be described thus: qHTS profiling for inhibitors of Plasmodium falciparum proliferation (AID 504749). Also: nearly all actives have a fitted effect of over 60% in size. Also: potency is read from the fitted curve at half-maximal effect. To be noted: P. falciparum in erythrocytes, SYBR Green DNA, 72 h; series mostly up to 28.7 µM. In a few lines:
(§1)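 In a 72 h erythrocytic culture (37 C, humidified, 5% CO2) at 2.5% hematocrit and 0.3% starting parasitemia, compounds were tested; SYBR Green I in detergent lysis buffer stained parasite DNA overnight.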

A further assay deals with CP217. The description is as above. Conditions: P. falciparum in erythrocytes, SYBR Green DNA, 72 h; series mostly up to 28.7 µM. In a few lines:
as §1

The test system of another assay is CP247. Described as above. To be noted: P. falciparum in erythrocytes, SYBR Green DNA, 72 h; series mostly up to 28.7 µM. The method, boiled down:
as §1

A further assay relates to CP256. Described as above. To be noted: P. falciparum in erythrocytes, SYBR Green DNA, 72 h; series mostly up to 28.7 µM. In a few lines: as §1
The test system of the next assay is CP269. The assay is described as above. Conditions: P. falciparum in erythrocytes, SYBR Green DNA, 72 h; series mostly up to 28.7 µM. The method, boiled down: as §1
A further assay relates to DIV17. Described as above. To be noted: P. falciparum in erythrocytes, SYBR Green DNA, 72 h; series mostly up to 28.7 µM. The method, boiled down:
as §1

The next assay has as its system ECU. The description is as above. To be noted: P. falciparum in erythrocytes, SYBR Green DNA, 72 h; series mostly up to 28.7 µM. In a few lines: as §1
For a further assay, the system named is ICS. Described as above. To be noted: P. falciparum in erythrocytes, SYBR Green DNA, 72 h; series mostly up to 28.7 µM. The method, boiled down:
as §1

The test system of the next assay is JCK. The assay is described as above. To be noted: P. falciparum in erythrocytes, SYBR Green DNA, 72 h; series mostly up to 28.7 µM. The method, boiled down:
as §1

For a further assay, the system named is N140. The assay is described as above. Conditions: P. falciparum in erythrocytes, SYBR Green DNA, 72 h; series mostly up to 28.7 µM. The method, boiled down: as §1
For a further assay, the system named is P94_40. Described as above. To be noted: P. falciparum in erythrocytes, SYBR Green DNA, 72 h; series mostly up to 28.7 µM. In a few lines:
as §1

The subject of a further assay is TAB109. The assay is described as above. To be noted: P. falciparum in erythrocytes, SYBR Green DNA, 72 h; series mostly up to 28.7 µM. The method, boiled down: as §1

Several values for one entry are separate records, joined by “and”; a condition that tells them apart may be missing. Equal entries are not always repeated. Records with an inconclusive call do not appear. A number with no mark means an inactive call. Activity calls are given as the source filed them. Unless noted, calls follow the shape of the dose curve; as a rule, active = well fitted curve in the direction sought with a large enough effect; inconclusive = small, poorly fitted or top-dose-only effect, or another doubt; inactive = no such curve, though single readings can be large; an effect the other way counts as inactive or inconclusive. A value given as a limit tells only on which side of the number the result lay.

Sequence of Retinoic acid receptor RXR-alpha (Homo sapiens) (P19793 whole entry, looked up): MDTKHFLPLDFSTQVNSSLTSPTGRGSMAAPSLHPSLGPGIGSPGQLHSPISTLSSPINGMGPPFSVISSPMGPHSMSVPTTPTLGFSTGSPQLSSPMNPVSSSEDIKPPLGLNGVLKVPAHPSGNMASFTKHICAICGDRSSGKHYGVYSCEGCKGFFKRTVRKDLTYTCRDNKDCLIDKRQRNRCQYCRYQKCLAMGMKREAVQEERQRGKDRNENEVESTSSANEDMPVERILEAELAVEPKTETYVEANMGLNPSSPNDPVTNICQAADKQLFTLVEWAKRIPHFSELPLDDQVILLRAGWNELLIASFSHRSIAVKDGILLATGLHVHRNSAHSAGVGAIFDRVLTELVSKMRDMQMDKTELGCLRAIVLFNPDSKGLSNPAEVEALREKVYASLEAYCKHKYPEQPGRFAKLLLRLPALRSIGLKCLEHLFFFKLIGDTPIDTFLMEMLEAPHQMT
Sequence of Peroxisome proliferator-activated receptor gamma (Homo sapiens) (P37231 whole entry, looked up): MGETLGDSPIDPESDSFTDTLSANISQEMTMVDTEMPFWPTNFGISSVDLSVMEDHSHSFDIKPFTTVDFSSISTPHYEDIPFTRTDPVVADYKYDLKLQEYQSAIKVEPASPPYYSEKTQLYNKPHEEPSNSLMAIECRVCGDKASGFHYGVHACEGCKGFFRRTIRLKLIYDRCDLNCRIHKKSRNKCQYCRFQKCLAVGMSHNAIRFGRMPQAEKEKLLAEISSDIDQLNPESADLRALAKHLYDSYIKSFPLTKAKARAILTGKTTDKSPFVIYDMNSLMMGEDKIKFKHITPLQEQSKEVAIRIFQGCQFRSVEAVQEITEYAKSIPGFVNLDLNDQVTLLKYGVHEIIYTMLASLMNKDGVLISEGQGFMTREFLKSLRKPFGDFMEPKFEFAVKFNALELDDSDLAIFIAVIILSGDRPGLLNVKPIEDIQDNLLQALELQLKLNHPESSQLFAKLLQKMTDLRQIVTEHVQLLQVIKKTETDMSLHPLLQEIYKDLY

Consider `O=C1CCc2ccccc2O1`, for which the Potency in assay [1], in assay [2] and in assay [3] was more than 92 µM throughout. Also, the activity change, negative = cytotoxicity in [4] was 7.64%; in assay [6], -10.3%. For the same compound, the Potency entry in assay [5] was “inactive”. Besides, the outcome in assay [7] and in assay [8] was inactive.

`CO/N=C(/C(=O)N[C@@H]1C(=O)N2C(C(=O)O)=CCS[C@H]12)c1csc(N)n1`: the Potency entry with AS120, in the assay with CP217, in the assay with CP247, in the assay with CP256, in the assay on CP269 and with DIV17 was “inactive” throughout. In addition, the Potency result with ECU, in the assay with ICS, in the assay on JCK, with N140, with P94_40 and with TAB109 was “inactive” each time.

With `Cc1cccc(O)c1`, the outcome in [7] was inactive.

`C/C=C\c1ccc(OC)cc1`: the Potency in assay [1], in assay [2] and in assay [3] was more than 92 µM each time. The activity change, negative = cytotoxicity in assay [4] is -0.381%; in [6] it was -7.43%. The Potency result (in assay [5]; with AS120; in the assay with CP217; with CP247; with CP256; in the assay on CP269) was “inactive” each time. Also, the Potency entry with DIV17, in the assay with ECU, with ICS, with JCK, with N140 and in the assay on P94_40 was “inactive” each time. Moreover, in the assay with TAB109, the Potency result is “inactive”. Besides, the result in assay [7] and in assay [8] was inactive.

As for `Cc1cccc([N+](=O)[O-])c1C`, the Potency in assay [1], in assay [2] and in assay [3] was more than 92 µM in each case. Further, the activity change, negative = cytotoxicity in assay [4] is -2.02%; in [6] it was 0.624%. Besides, in assay [5], the Potency entry is “inactive”. In addition, the outcome in assay [7] and in [8] was inactive.

Consider `CN1CC[C@H](CN2c3ccccc3Sc3ccccc32)C1`, for which the Potency with AS120 is 12.6 µM (active); with CP217 it was 11.2 µM (active); in the assay with CP247, 7.94 µM (active); in the assay on CP256 it was 8.91 µM (active); in the assay with CP269 it was 15.1 µM (active); in the assay with DIV17 it was 5.36 µM (active). In addition, the Potency in the assay with ECU is 11.2 µM (active); in the assay with ICS, 2 µM (active); in the assay on N140, 11.2 µM (active); with P94_40 it was 8.91 µM (active); in the assay with TAB109 it was 11.2 µM (active).

Take `O[C@@H]([C@H](O)[C@@H](O)CBr)[C@@H](O)CBr`: the Potency in assay [1], in assay [2] and in [3] was more than 92 µM throughout. Also, the activity change, negative = cytotoxicity in assay [4] is 11.7%; in [6], 2.79%. Further, the Potency result in assay [5] was “inactive”. Also, the result in assay [8] was inactive.

Consider `CC1(C)CC(N=C=O)CC(C)(CN=C=O)C1` (configuration not stated), for which the Potency in assay [1], in assay [2] and in assay [3] was more than 92 µM in each case. Besides, the activity change, negative = cytotoxicity is 6.51% in assay [4] and 13.5% in [6]. Moreover, in assay [5], the Potency result was “inactive”. In addition, the result in assay [7] and in [8] was inactive.

In the case of `CCC(O)OC(O)CC` (configuration not stated), the Potency in assay [1], in assay [2] and in assay [3] was more than 92 µM in each case. Moreover, the activity change, negative = cytotoxicity is 5.7% and 11.3% in assay [4]; -7.55% and -1.85% in assay [6]. Moreover, the Potency entry in assay [5] is “inactive”. For the same compound, the result in [7] and in assay [8] was inactive.

Take `O=C1c2ccccc2C(=O)C1c1ccc2ccccc2n1`: the Potency in [4] is 31.6 µM (active). Moreover, the activity change, negative = cytotoxicity in assay [6] is -13.3%. In addition, the result in assay [7] and in assay [8] was inactive.

Turning to `NC1=NC(S)C2N=CN=C2N1` (configuration not stated), the Potency in [1] is 0.0486 µM (active); in [2], 1.39 µM (active); in assay [3] it was 1.89 µM (active); in assay [5], 0.398 µM (active). Also, the Potency entry with AS120, with CP217, in the assay on CP247, in the assay on CP269, in the assay with DIV17 and in the assay with ECU was “inactive” in each case. Also, the Potency result in the assay with ICS, in the assay on JCK, with N140, with P94_40 and in the assay on TAB109 was “inactive” each time.
